# From PubChem BioAssay (NCATS)
# Values joined by “and” are separate entries in the source; they are usually repeats but may differ in a detail not shown here. Identical values can stand only once. Results filed as inconclusive are left out. A call without a number means that no potency is given here. Active and inactive are the calls of the source. Unless noted, calls come from the whole dose curve; as a rule, active = well fitted curve in the direction sought with a large enough effect; inconclusive = small, poorly fitted or top-dose-only effect, or another doubt; inactive = no such curve, though single readings can be large; an effect the other way counts as inactive or inconclusive.
# How the values were obtained:
# [1] = target: Calcium and integrin-binding protein 1 (Homo sapiens) (UniProt Q99828); experiment: Primary qHTS for Identification of Calcium Integrin Binding Protein 1 (CIB1) Competitor (AID 1508620);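 note: GST tagged CIB1 binding a fluorescein labelled alphaIIb integrin peptide tracer; top concentration of the series differs between compounds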
# Chain of Calcium and integrin-binding protein 1 (Homo sapiens) (Q99828 whole entry, looked up): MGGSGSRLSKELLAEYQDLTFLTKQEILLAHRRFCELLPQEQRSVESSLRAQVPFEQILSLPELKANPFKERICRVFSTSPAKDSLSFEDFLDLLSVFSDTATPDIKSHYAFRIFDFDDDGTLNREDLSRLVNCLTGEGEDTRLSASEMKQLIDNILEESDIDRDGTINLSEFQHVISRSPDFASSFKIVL
# Summary of the method: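 Fluorescence polarization competition: GST-tagged CIB1 (1 uM final) preincubated with compound 15 min at room temperature, then FITC-labelled alphaIIb peptide (100 nM final) added. After 15 min at room temperature, polarization read at Ex 480/Em 540.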
# [2] = target: Cytochrome P450 2D6 (Homo sapiens) (UniProt P10635); experiment: Cytochrome P450 family 2 subfamily D member 6 (CYP2D6) small molecule antagonists: luciferase biochemical (cell-free) qHTS assay (AID 1645840; active = well fitted curve in the direction sought with a large enough effect in the repeat runs; an effect the other way counts as inactive or inconclusive; note: nearly all actives have a fitted effect of over 55% in size; note: potency is the fitted concentration of half-maximal effect)
# Chain of Cytochrome P450 2D6 (Homo sapiens) (P10635 whole entry, looked up): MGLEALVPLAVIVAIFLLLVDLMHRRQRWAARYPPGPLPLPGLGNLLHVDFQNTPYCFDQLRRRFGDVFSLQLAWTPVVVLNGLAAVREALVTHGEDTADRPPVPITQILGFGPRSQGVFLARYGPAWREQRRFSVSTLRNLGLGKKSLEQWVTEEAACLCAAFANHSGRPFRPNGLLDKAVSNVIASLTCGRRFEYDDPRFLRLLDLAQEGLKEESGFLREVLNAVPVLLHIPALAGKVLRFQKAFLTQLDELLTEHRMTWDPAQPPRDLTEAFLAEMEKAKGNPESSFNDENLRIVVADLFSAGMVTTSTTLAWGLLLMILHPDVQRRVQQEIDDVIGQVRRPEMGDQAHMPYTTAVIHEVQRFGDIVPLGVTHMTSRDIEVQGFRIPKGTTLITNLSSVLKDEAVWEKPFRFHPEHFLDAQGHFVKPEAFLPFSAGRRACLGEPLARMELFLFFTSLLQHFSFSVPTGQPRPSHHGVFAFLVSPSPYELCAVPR
# Summary of the method: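 P450-Glo luminescent screen: recombinant CYP2D6 enzyme–proluciferin substrate mix preincubated with compound 10 min at room temperature, then NADPH regeneration added for 1 h at room temperature. Detection reagent added for 20 min; luciferin light read as relative luminescence units.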
# [3] = Counterscreen qHTS for small molecule stabilizers of the endoplasmic reticulum resident proteome: GLuc-NoTag assay (AID 1508627); settings: Gaussia luciferase NoTag secretion counterscreen, luminescence; thapsigargin 100 nM for final 4 h; note: potency is the fitted concentration of half-maximal effect
# Summary of the method: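 SH-SY5Y cells stably expressing constitutively secreted GLuc without SERCaMP tag, exposed to compound for 19 hr, then to 100 nM thapsigargin for 4 hr at 37C. Medium luciferase was read by coelenterazine luminescence without lysis.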
# [4] = Confirmatory qHTS for small molecule stabilizers of the endoplasmic reticulum resident proteome: Secreted ER Calcium Modulated Protein (SERCaMP) assay (AID 1508628);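 note: SH-SY5Y cells given compound 16 h then thapsigargin 100 nM for 4 h; series mostly up to about 76 µM; nearly all actives have a fitted effect of over 40% in size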
# From the text: Assay Provider: Brandon K. Harvey Ph.D.
# National Institute on Drug Abuse, National Institutes of Health, Baltimore, MD
# Endoplasmic reticulum (ER) dysregulation is associated with human pathologies including neurodegenerative, cardiovascular, muscular, and diabetic conditions. Maintenance of ER calcium is critical for functions of the ER and its depletion can lead to loss of ER resident proteins, in a process termed exodosis. Therapeutic compounds capable of attenuating the redistribution of ER proteins under pathological conditions may slow or stop disease progression. To identify such compounds, we performed a quantitative high-throughput screen (qHTS) using the SERCaMP assay, which monitors secretion of ER resident proteins triggered by calcium depletion. […]
# 8; Detection; Luminescence; ViewLux imaging system […]
# 7; Gaussia luciferase in the medium was measured by adding 1 ul of 0.5x coelenterazine (final concentration 0.07x) prepared in Gaussia Luciferase Glow Assay Buffer (Pierce), without addition of the Cell Lysis Buffer Reagent.
# 8; Luminescence was measured using a ViewLux […] CCD imaging system (Perkin Elmer) equipped with clear filters. […]
# [5] = Cell Viability qHTS for small molecule stabilizers of the endoplasmic reticulum resident proteome (AID 1508629); settings: cell viability counter-screen, 100 nM thapsigargin for final 4 h;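 note: potency is the fitted concentration of half-maximal effect; compound exposure about 46 h in total before the viability read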
structure (smiles),measurement,setting,value
C[C@]12C=CC(=O)C=C1CC[C@@H]1[C@@H]2[C@@H](O)C[C@@]2(C)[C@H]1CC[C@]2(O)C(=O)COC(=O)CCC(=O)O,Potency,[1],inactive
same,Potency,[2],inactive
CC(C)N(C[C@H]1O[C@@H](n2cnc3c(N)ncnc32)[C@H](O)[C@@H]1O)C1CC(CCc2nc3ccc(C(C)(C)C)cc3[nH]2)C1 (some centres not stated),Potency,[1],inactive
same,Potency,[2],16.9 µM (active)
C[C@H]1CN(C[C@H](Cc2ccccc2)C(=O)NCC(=O)O)CC[C@@]1(C)c1cccc(O)c1,Potency,[1],inactive
same,Potency,[2],inactive
NC(Cc1c[nH]c2ccccc12)C(=O)NC(CCC(=O)O)C(=O)O (configuration not stated),Potency,[1],inactive
same,Potency,[2],inactive
Cc1ccc(C(=O)Nc2ccc(Oc3cc4cnn(C)c4cc3-c3cn[nH]c3)c(F)c2)c(=O)n1-c1ccc(F)cc1,Potency,[1],inactive
same,Potency,[2],inactive
CCOc1ccc(C(Nc2ccccn2)c2ccc3ccc(C)nc3c2O)cc1C (configuration not stated),Potency,[1],inactive
same,Potency,[2],inactive
O=C(NCC(=O)N1CC[C@H](NC2CCC(O)(c3ccc(-c4ncccn4)cn3)CC2)C1)c1cccc(C(F)(F)F)c1 (some centres not stated),Potency,[1],inactive
same,Potency,[2],inactive
Cc1cc(Nc2ncc(Cl)c(Nc3ccccc3S(=O)(=O)C(C)C)n2)c(OC(C)C)cc1C1CCNCC1,Potency,[1],inactive
same,Potency,[2],16.9 µM (active)
NCc1c[nH]c(=S)n1C1CCc2c(F)cc(F)cc2C1 (configuration not stated),Potency,[1],inactive
same,Potency,[2],3.79 µM (active)
CCn1c2ccccc2c2cc(CNC)ccc21,Potency,[1],inactive
same,Potency,[2],9.52 µM (active)
COc1cccc2c1CCC[C@H]2CN(C)CCc1ccc2ccoc2c1,Potency,[1],inactive
same,Potency,[2],0.0535 µM (active)
O=C(O)[C@H]1CCCC[C@H]1C(=O)N1CCc2ccccc2[C@H]1CN1C(=O)c2ccccc2C1=O,Potency,[1],inactive
same,Potency,[2],inactive
Clc1ccc(CN[C@H]2CCN(c3ncc(Br)cn3)C2)c(Cl)c1,Potency,[1],inactive
same,Potency,[2],0.674 µM (active)
CCOC(=O)N1CCC(NCCNC(=O)c2ccccc2C)CC1,Potency,[1],inactive
same,Potency,[2],10.7 µM (active)
CN(C)C/C=C/C(=O)Nc1ccc(C(=O)Nc2cccc(Nc3ncc(Cl)c(-c4c[nH]c5ccccc45)n3)c2)cc1,Potency,[1],inactive
same,Potency,[2],inactive
c1nc(NC2CCCCCC2)c2cc(CNC[C@H]3CCCO3)sc2n1,Potency,[1],inactive
same,Potency,[2],19 µM (active)
CNC(=O)Nc1ccc(OC)c(NC(=O)NC(=O)c2cc(F)c(F)cc2Cl)c1,Potency,[1],inactive
same,Potency,[2],inactive
CNC(=O)O[C@H]1COc2ccc(N3CCN(C4COC4)CC3)cc2[C@@H]1NC(=O)c1ccc(F)cc1,Potency,[1],inactive
same,Potency,[2],inactive
CNC(=O)c1ccc2cc([C@@]3(O)CCn4cncc43)ccc2c1,Potency,[1],inactive
same,Potency,[2],12 µM (active)
CCCCNC(=O)[C@@H]1Cc2ccccc2N1C(=O)[C@@H](N)CC,Potency,[1],inactive
same,Potency,[2],inactive
CCn1nnnc1NCc1ccc(C(C)C)cc1,Potency,[1],inactive
same,Potency,[2],inactive
Nc1ncnc2c1ncn2[C@H]1CCCO1,Potency,[1],inactive
same,Potency,[2],inactive
COC(=O)C1=C(C)NC(C)=C(C(=O)OCCCN2CCC(c3ccccc3)(c3ccccc3)CC2)[C@H]1c1cccc([N+](=O)[O-])c1,Potency,[3],39.8 µM (active) and 44.7 µM (active)
same,outcome,[4],inactive
same,Potency,[5],25.1 µM (active) and 28.2 µM (active)
